Screening results deposited in PubChem BioAssay by National Center for Advancing Translational Sciences (NCATS).
This is a sample that favours compounds with a hit; in the whole collection about 2% have one here.
KDM4E inh – JMJD2E (human) inhibition | B2RXH2 | JMJD2E catalytic domain, FDH-coupled NADH fluorescence (FDH is formaldehyde dehydrogenase) | Potency, µM (top dose mostly 57.1 µM), inactives show at the top dose activity change, negative = inhibition, actives largely listed as inhibitors | 230,000 compounds, 1.6% hits | AID 2147; active = well fitted inhibition curve with a large enough effect, not every such curve was filed as active; inconclusive = small, poorly fitted or top-dose-only effect, or another doubt; inactive = no such curve, though single readings can be large or run the other way;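 note: potency is the fitted concentration of half-maximal effect; 0% = wells with enzyme and -100% = buffer wells without enzyme; nearly all actives have a fitted effect of over 50% in size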
CtBP-E1A inh – CtBP/E1A binding inhibition. AlphaScreen GST-E1A/His-CtBP binding, 1536-well; active compounds read low. activity change, % (test concentration not listed). 340,000 compounds, 0.49% hits. AID 651724
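In 5 uL wells, 23 nL compound meets equimolar GST-E1A and His-CtBP (5X stock 125 nM each) for 2 h, 37 °C. Beads (5X, 50 ug/mL) then 1 h, 37 °C, dark.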
KCNH2 3.1 block – inhibitors of human KCNH2 3.1 potassium channel isoform. U2OS KCNH2 3.1, thallium flux FluxOr; active compounds read low. activity change, % (tested at about 1.8 µM). 340,000 compounds, 0.95% hits. AID 720553;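 active = maximum activity change below -70%; inconclusive = maximum activity change from -70% to -50%; inactive = maximum activity change above -50%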;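 note: thallium influx rate constant from kinetic fluorescence after stimulation buffer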
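Measured as rate of thallium-driven FluxOr signal in transduced U2OS cells carrying the 3.1 channel, read kinetically for 2 min upon stimulation; values are rate constants scaled to DMSO control wells.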
Six1-Eya2 blk – Six1/Eya2 interaction inhibition. Q15475+O00167. AlphaScreen GST-Six1/His-Eya2 binding, biochemical; active compounds read low. activity change, % (concentration not given with the values). 360,000 compounds, 0.56% hits. AID 651725
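Six1/Eya2 binding was read as AlphaScreen signal after compounds were pinned into GST-Six1 plus His-tagged Eya2 (5X stock 250/500 nM) in pH 8.0 Tris/NaCl/TCEP buffer, beads added, then incubated 1 h, 37 C, dark.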
hERG WT inh – inhibitors of human wildtype KCNH2 potassium channel | U2OS, BacMam KCNH2, thallium flux FluxOr; active compounds read low | 340,000 compounds, 0.37% hits | AID 720551 | activity change, % at 1.84 µM | Q12809;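 active = maximum activity change below -70%; inconclusive = maximum activity change between -70% and -50%; inactive = maximum activity change above -50%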
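U2OS cells were transduced with wild-type KCNH2 virus (2.03 x 10^8 / mL) for 4 h at room temperature, then cultured overnight at 37 C. Thallium flux was read with FluxOr dye. Rate constants were normalized to DMSO controls.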
* marks the source's active call; other numbers are inactive results; ! = not active in a repeat. Cut-off read from the data, not from the text of the source, unless noted: active = activity change below about -65%; inconclusive = mostly about -30% to -63%; inactive = weaker than that. Unless noted, % is set by controls: 0 for no effect and ±100 for the full control effect.

O=C(N1CCOCC1)C1(c2ccc(Cl)cc2)CCCC1 was read as KDM4E inh -8%, CtBP-E1A inh 4, KCNH2 3.1 block 2, Six1-Eya2 blk 3 and hERG WT inh -8.
CN1C(C(=O)NCc2ccc(OC(F)(F)F)cc2)CC2Cn3c(nc4cc(Cl)c(Cl)cc43)C21 (stereo not given) was read as KDM4E inh -13%, CtBP-E1A inh -11, KCNH2 3.1 block -79*, Six1-Eya2 blk -1 and hERG WT inh inconclusive.
For COc1nc(N2CCOCC2)nc(C)c1[N+](=O)[O-] the results were KDM4E inh 8%, CtBP-E1A inh 1, KCNH2 3.1 block 16, Six1-Eya2 blk 2 and hERG WT inh -107*.
For CN(C)/C=C/C(=O)/C=C/c1ccc(Cl)cc1 the results were KDM4E inh -8%, KCNH2 3.1 block -22, Six1-Eya2 blk -2 and hERG WT inh 4.
O=C(O)c1ccc(NC(=O)c2cn(-c3ccccc3)nc2-c2cccc(Cl)c2)cc1 was read as CtBP-E1A inh 0, KCNH2 3.1 block 3, Six1-Eya2 blk -3 and hERG WT inh 5.
CN(C)c1ccc(C=Cc2nccc3ccccc23)cc1 was read as CtBP-E1A inh 37 and Six1-Eya2 blk 18.
For CCN(CC)CCCN(C(=O)c1ccc(OC)cc1)c1nc(-c2ccc(OC)cc2)cs1 the results were CtBP-E1A inh -19, KCNH2 3.1 block -95*, Six1-Eya2 blk -21 and hERG WT inh inconclusive.
Screening CN1CCc2c(c3ccccc3n2Cc2ccccc2)C1 returned KDM4E inh -8%, CtBP-E1A inh -20, KCNH2 3.1 block -77*!, Six1-Eya2 blk -1 and hERG WT inh 1.
O=C(NCCc1nc2ccccc2[nH]1)/C(=C/c1ccc2c(c1)OCO2)NC(=O)c1ccc(Cl)cc1Cl was read as KDM4E inh 2%, CtBP-E1A inh -13, KCNH2 3.1 block -107*, Six1-Eya2 blk -29 and hERG WT inh -165*.
O=c1oc(C2(O)CCCCC2)cc2ccc(Br)cc12 was read as CtBP-E1A inh -3 and Six1-Eya2 blk 2.
Screening Cc1ccc2cc3cc(C(=O)NCCC(C)C)oc3nc2c1 returned KDM4E inh inconclusive, CtBP-E1A inh -5, KCNH2 3.1 block 2, Six1-Eya2 blk -4 and hERG WT inh 1.
Screening CC1Cc2ccccc2N1C(=O)CSc1nncn1C (stereo not given) returned KDM4E inh -1%, CtBP-E1A inh -12, KCNH2 3.1 block 16, Six1-Eya2 blk 4 and hERG WT inh inactive.
Screening S=C(NCc1ccc(Cl)cc1)NC1CCN(Cc2ccccc2)CC1 returned KDM4E inh 4%, CtBP-E1A inh -5, KCNH2 3.1 block -76*, Six1-Eya2 blk -22 and hERG WT inh 1.
`COc1cc(Cl)cc(/C=N\NC(=O)c2ccc3c(c2)OCO3)c1O` gave CtBP-E1A inh inconclusive, KCNH2 3.1 block 2, Six1-Eya2 blk -88* and hERG WT inh 2.
CCOCCCN(C)C1CCN(C(=O)c2oc3ccccc3c2NC(=O)Cc2ccc([N+](=O)[O-])cc2)CC1 was read as CtBP-E1A inh -14, KCNH2 3.1 block -100*, Six1-Eya2 blk -3 and hERG WT inh -102*.
O=C(c1cccc(Cl)c1)c1nn(-c2ccccc2)c(=O)cc1C(F)(F)F was read as KDM4E inh -11%, CtBP-E1A inh -73*, KCNH2 3.1 block 0, Six1-Eya2 blk inconclusive and hERG WT inh -4.
`COc1ccc(C)cc1NC(=O)Nc1ccccc1` gave KDM4E inh -1%, CtBP-E1A inh -2, KCNH2 3.1 block -135*, Six1-Eya2 blk -12 and hERG WT inh -137*.
`COc1ccc(F)cc1CN1CCN(CC(=O)Nc2ccccc2C(=O)NC2CC2)CC1` gave CtBP-E1A inh 2, KCNH2 3.1 block -106*, Six1-Eya2 blk -1 and hERG WT inh -107*.
COc1ccc2ccccc2c1/C=N/NC(=O)c1sc(N)c(C#N)c1C was read as KDM4E inh inconclusive, CtBP-E1A inh -2, KCNH2 3.1 block 7, Six1-Eya2 blk -7 and hERG WT inh 1.
